# In PubChem BioAssay (Tox21):
# Records with an inconclusive call do not appear. Activity calls are given as the source filed them. Calls come from the whole dose curve; as a rule, active = well fitted activation curve with a large enough effect in the signal ratio in the repeat runs, with a control signal flat (not every such curve was filed as active); inconclusive = weak or mixed curves; inactive = flat fitted curve, though single readings scatter; the % refers to the signal ratio.
# Experiment: qHTS assay for small molecule activators of the heat shock response signaling pathway (AID 743210)
# Conditions: HeLa HSE-bla reporter, beta-lactamase ratio, 5 h; series mostly up to 62.6 µM; activation: at the top concentration
# Description: U.S. Tox21 Program National Center for Advancing Translational Sciences [NCATS] NIH Chemical Genomics Center [NCGC] U.S. Environmental Protection Agency [EPA] National Institutes of Environmental Health Sciences [NIEHS] National Toxicology Program [NTP] U.S. Food and Drug Administration [FDA] Tox21 Assay Overview: Various chemicals, environmental and physiological stress conditions may lead to the activation of heat shock response/ unfolded protein response (HSR/UPR). There are three heat shock transcription factors (HSFs) (HSF-1, -2, and -4) mediating transcriptional regulation of the human HSR. To identify the compounds that activate HSR signaling, HSE-bla HeLa cell line (Invitrogen, Carlsbad, CA, USA) containing a beta-lactamase reporter gene under the control of the heat shock response elements was used to screen the Tox21 10K compound library.
# Tox21 Assay Protocol Summary: The CellSensor HSE-bla HeLa cells (Invitrogen, Carlsbad, CA, USA) were dispensed at 1500 cells/6uL/well into 1536-well black wall/clear bottom plates using a Multidrop combi (Thermo Fisher Scientific, Waltham, MA) dispenser. After the assay plates were incubated at 37 C and 5% CO2 overnight, 23 nL of compounds dissolved in DMSO, positive controls or DMSO only was transferred to the assay plate by a Pintool station (Kalypsys, San Diego, CA). The plates were incubated at 37 C for 5 h. After 1 uL of LiveBLAzerTM B/G FRET substrate was added using a Flying Reagent Dispenser (Beckman Coulter, Indianapolis, IN, USA), the plates were incubated at room temperature for 2.5 h, and fluorescence intensity was measured by an Envision plate reader (PerkinElmer, Shelton, CT).
# % is set by controls: 0 for no effect and ±100 for the full control effect.
row,SMILES,activation
1,CCCCCCn1c(=O)c2c(ncn2C)n(C)c1=O,-0.67% (inactive)
2,CCCc1c2oc(C(=O)O)cc(=O)c2cc2c(=O)cc(C(=O)O)n(CC)c12,1.44% (inactive)
3,CN1[C@@H]2CC[C@H]1CC(OC(=O)c1c[nH]c3ccccc13)C2 (stereo not given in full),-1.4% (inactive)
4,COC(=O)/C=C(/C)N,-1.29% (inactive)
5,COC(=O)N[C@H](C(=O)N[C@@H](Cc1ccccc1)[C@@H](O)CN(Cc1ccc(-c2ccccn2)cc1)NC(=O)[C@@H](NC(=O)OC)C(C)(C)C)C(C)(C)C,-0.936% (inactive)
6,COc1ccccc1OCC(O)COC(N)=O (stereo not given),-0.0517% (inactive)
7,CC(C)C(=O)OCC(C)(C)C(O)C(C)C (stereo not given),0.0928% [at 81.1 µM] (inactive)
8,Cc1nnc(SCC2=C(C(=O)O)N3C(=O)[C@@H](NC(=O)Cn4cnnn4)[C@H]3SC2)s1,0.899% (inactive)
9,CN(C)CC[C@@H](c1ccc(Cl)cc1)c1ccccn1,-1.43% (inactive)
10,OCc1ccccc1O,-1.54% (inactive)
11,CCOC(=O)c1ccccc1O,0.781% (inactive)
12,COc1nc(C)nc(NC(=O)NS(=O)(=O)c2ccccc2OCCCl)n1,-0.471% (inactive)
13,CN(C)CCOc1ccccc1Cc1ccccc1,0.45% (inactive)
14,CC1=CC(=O)CC(C)(C)C1=O,1.19% [at 81.1 µM] (inactive)
15,Cc1cc(S(=O)(=O)O)c(N)cc1Cl,-0.0496% [at 81.1 µM] (inactive)
16,OC[C@H]1O[C@@H](O[C@H]2[C@H](O)[C@@H](O)[C@H](O)O[C@@H]2CO)[C@H](O)[C@@H](O)[C@H]1O,-0.718% (inactive)
17,COc1cc(C)ccc1C(C)C,2.26% (inactive)
18,CCOC(=O)c1cc(=O)c2c(OCC(COc3cccc4oc(C(=O)OCC)cc(=O)c34)OC(=O)[C@@H](N)CCCCN)cccc2o1,-2.12% (inactive)
19,O=c1[nH]cnc2c1ncn2[C@@H]1O[C@H](CO)[C@@H](O)[C@H]1O,-0.05% (inactive)
20,CCN(CC)CCOc1ccc(Cc2ccccc2)cc1,-0.315% (inactive)

row,SMILES,activation
1,ICCc1ccccc1,0.751% (inactive)
2,Cc1cc(NS(=O)(=O)c2ccc(N)cc2)nc(C)n1,-0.201% (inactive)
3,CCOC(=O)CS,3.54% [at 81.1 µM] (inactive)
4,CCC(=O)Nc1ccc(O)cc1,0.105% (inactive)
5,COc1cc(N)c(Cl)cc1C(=O)NC1CCN(Cc2ccccc2)CC1,-0.479% (inactive)
6,O=C1CCCCCCCCCCC(=O)OCCO1,-0.0572% (inactive)
7,O=C(O)[C@@H]1CSCN1,-0.439% (inactive)
8,CC(C)Nc1nc(N)nc(Cl)n1,-0.276% (inactive)
9,CCCC1CCC(=O)O1 (stereo not given),-0.0687% (inactive)
10,CNCCC(Oc1ccccc1OC)c1ccccc1 (stereo not given),-0.16% (inactive)
11,COc1cc(Cl)ccc1Cl,0.157% [at 81.1 µM] (inactive)
12,CC[C@H]1CC[C@H](NCc2cc3c(cc2OC)[C@H]2C[C@H]2C(=O)N3C)[C@H](c2ccccc2)N1,-1.19% (inactive)
13,CCCCCCCCCCCCOCCOS(=O)(=O)O,2.21% (inactive)
14,O=C1C=CC(=O)O1,-0.199% [at 81.1 µM] (inactive)
15,CC1(C)C(=O)N(Cl)C(=O)N1Br,3.06% (inactive)
16,C=O,0.486% [at 81.1 µM] (inactive)
17,CCc1cc(Cl)c(OC)c(C(=O)NC[C@@H]2CCCN2CC)c1O,-0.1% (inactive)
18,C=CCCCCCCCCO,-2.34% (inactive)
19,CC(=O)OC(C)OC(C)=O,-0.397% [at 81.1 µM] (inactive)
20,O=C(CCCl)NCc1ccccc1,-0.471% (inactive)
